Rows were chosen to be rich in hits. Some 1.4% of all compounds tested hit in one or more screens of this group.
BJeLR viability: BJeLR cell viability loss; BJeLR (HRASV12) viability, CellTiter-Glo ATP luminescence, 48 h; inhibition, % (test concentration not listed); 0.17% of 300,000 active; in the data active = inhibition above about 50%
Sa RN4220 lethal: S. aureus RN4220 growth inhibition; OD600, 16 h; AID 1259311; inhibition, % (test concentration not listed); 0.33% of 330,000 active; in the data active = inhibition above about 85%
DUSP3 inh: blocks human VHR1 dual specificity phosphatase; P51452; recombinant VHR phosphatase, pNPP absorbance; inhibition, % at 13.3 µM; 0.52% of 290,000 active; in the data active = inhibition above about 50%
Target sequence (P51452 whole entry, looked up): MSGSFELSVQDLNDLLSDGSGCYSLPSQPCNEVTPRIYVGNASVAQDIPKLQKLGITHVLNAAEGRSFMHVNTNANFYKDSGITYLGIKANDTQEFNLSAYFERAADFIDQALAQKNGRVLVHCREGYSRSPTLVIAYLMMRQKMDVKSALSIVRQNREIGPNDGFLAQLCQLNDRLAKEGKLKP
PrPC surface inh: inhibitors of human cell surface prion protein PrPC; P04156; TR-FRET read-out; inhibition, % at 13.8 µM; 0.43% of 370,000 active; AID 720596; in the data active = inhibition above about 24%
Sa ugtP lethal: growth inhibition of S. aureus ugtP deletion strain. S. aureus RN4220 ugtP deletion, OD600 growth, 16 h. 0.54% of 330,000 active. growth inhibition, % (no concentration beside the values); in the data active = growth inhibition above about 68%
SARS 3CLpro inh: SARS-CoV 3CLpro protease inhibition; P0C6X7; recombinant SARS-CoV 3CLpro, quenched FRET peptide cleavage; inhibition, % at 6 µM; 0.14% of 290,000 active; in the data active = inhibition above about 12%
Each line names hits and unclear results; the compound was inactive in the other large screens.

Cc1ccc(NC(=O)C2CCCN(C(=O)Nc3ccc(F)cc3)C2)cc1 (centres undefined)	none
CCn1cc(C(=O)O)c(=O)c2cc(F)c(N3CCN(C(=S)Nc4ccccc4OC)CC3)cc21	Sa RN4220 lethal 99.1, Sa ugtP lethal 99.4
CC(=O)c1cccc(NC(=O)/C=C/c2ccc([N+](=O)[O-])s2)c1	BJeLR viability 63.2
COc1ccc(C2C=C(C(=O)O)OC(OCc3ccc(CO)cc3)C2)cc1 (centres undefined)	none (no result: BJeLR viability, DUSP3 inh, PrPC surface inh, SARS 3CLpro inh)
O=C(CNc1cccc2ccccc12)N/N=C/c1ccc([N+](=O)[O-])o1	none (no result: Sa RN4220 lethal, Sa ugtP lethal)
O=C(NC(Cc1ccccc1)C(=O)O)c1c(F)c(F)c(F)c(F)c1F (centres undefined)	none (no result: BJeLR viability, DUSP3 inh, PrPC surface inh, SARS 3CLpro inh)
Cc1c(N)c(C(C)(C)C)cc(C(C)(C)C)c1[N+](=O)[O-]	Sa ugtP lethal 95
O=C(CSc1nnnn1-c1ccccc1)Nc1ncc(Cc2ccccc2Cl)s1	none
CCCc1cc(=O)oc2cc(OCC(=O)NCC(O)c3ccccc3)ccc12 (centres undefined)	DUSP3 inh 53
Cc1noc(C)c1NC(=O)Nc1cccc2c1OC(CN(C)S(C)(=O)=O)C(C)CN(C(C)CO)C2=O (centres undefined)	none (no result: BJeLR viability, DUSP3 inh, PrPC surface inh, SARS 3CLpro inh)
COC(=O)c1nc(N)sc1C(C)C	DUSP3 inh 53
O=C(CCl)c1ccc2c(c1)CCN2C(=O)C1CCCCC1	Sa RN4220 lethal 98.2, Sa ugtP lethal 99.1
COc1cccc(C(=O)Nc2nnc(-c3ccc(Cl)cc3)o2)c1	Sa RN4220 lethal 99, Sa ugtP lethal 100 (no result: SARS 3CLpro inh)
C/C(=N\NC(=O)c1cccc2ccccc12)c1ccccn1	BJeLR viability 79 (no result: Sa RN4220 lethal, Sa ugtP lethal)
Cc1ccc(S(=O)(=O)N2[C@@H](c3ccc(C(C)(C)C)cc3)C(C(=O)O)=CC[C@H]2c2ccc(Cl)c(Cl)c2)cc1	Sa RN4220 lethal 100, Sa ugtP lethal 95 (no result: BJeLR viability, DUSP3 inh, SARS 3CLpro inh)
CCOC(=O)c1cnn(-c2nc(SC)nc3sc4c(c23)CCCC4)c1N	Sa RN4220 lethal 99.8, Sa ugtP lethal 100.2
CCCCC(=O)NC(c1ccc(N(CC)CC)cc1)c1ccc2cccnc2c1O (centres undefined)	none (no result: Sa RN4220 lethal, Sa ugtP lethal)
Cc1ccccc1Cc1c(C)nc2nc(SCC(=O)NCCCN3CCCCC3)nn2c1C	DUSP3 inh 57.6 (no result: PrPC surface inh)
COc1ccc(NC(=S)N(CCC(C)C)C2CCN(C(C)C)CC2)cc1	none
Clc1ccc2ccc3cccnc3c2n1	none
CCCCCCCCCCCCN1C(CC(C)=O)c2cc(C(F)(F)F)ccc2S1(=O)=O (centres undefined)	none (no result: BJeLR viability, DUSP3 inh, PrPC surface inh, SARS 3CLpro inh)
O=C(/C=C(\O)c1ccc(Cl)cc1)C(=O)NNC(=O)C(O)(c1ccccc1)c1ccccc1	Sa ugtP lethal 92.0 (no result: BJeLR viability, PrPC surface inh)
CC(C)Nc1cc(C(C)(C)C)nc2c(-c3ccccc3)cnn12	none
Cc1ccc(Cc2c(C)nc3nc(SCC(=O)NCc4ccco4)nn3c2C)cc1	none
COc1ccc(-n2ccc(=O)c(C(=O)Nc3ccc(S(=O)(=O)Nc4nccs4)cc3)n2)cc1	DUSP3 inh 58
Cc1ccc(Oc2cc([N+](=O)[O-])cc3c2C(=O)Nc2ccccc2O3)cc1	Sa RN4220 lethal 97, Sa ugtP lethal 91
Cn1c(SCC(=O)N2CCc3ccccc3C2)nnc1-c1cccs1	none
COc1ccc(C2SCC(=O)Nc3c2c(=O)[nH]n3C2CCCCCC2)cc1 (centres undefined)	none
CCCC(=O)Nc1c2c(nn1-c1cccc(C)c1C)CS(=O)(=O)C2	none
O=C(N/N=C/c1ccc([N+](=O)[O-])o1)c1ccc(NS(=O)(=O)c2cccs2)cc1	none (no result: Sa RN4220 lethal, Sa ugtP lethal)
O=C(NN=Cc1ccc([N+](=O)[O-])o1)c1ccccc1NS(=O)(=O)c1cccs1	Sa RN4220 lethal 100, Sa ugtP lethal 100 (no result: BJeLR viability, DUSP3 inh, PrPC surface inh, SARS 3CLpro inh)
C=C1C[C@H]2[C@@H]3CCc4cc(OC)ccc4[C@H]3CC[C@]12C	none (no result: Sa RN4220 lethal, DUSP3 inh, Sa ugtP lethal, SARS 3CLpro inh)
CCc1cc(CNC(=O)c2ccc(OC)c(OC3CCN(C(C)C)CC3)c2)on1	DUSP3 inh 57
CCN(CC)c1ccc(C(=S)NC2CCCCC2)cc1	Sa ugtP lethal active
O=C1C(Br)=Cc2cccc3cccc1c23	Sa ugtP lethal 92
Cc1cc(NC(=O)CSc2nc(C(C)(C)C)nc3ccccc23)no1	none
CCC(C)C(NC(=O)OC(C)(C)C)c1cn(C(CCC(=O)OC(C)(C)C)C(=O)N2CCN(C(=O)OC(C)(C)C)CC2)nn1 (centres undefined)	none (no result: BJeLR viability, DUSP3 inh, PrPC surface inh, SARS 3CLpro inh)
COc1ccccc1CN1CCNC(=O)C1CC(=O)NCCCn1cccn1 (centres undefined)	none

Bioassay records: PubChem BioAssay, several laboratories
